Assay results reported in publication PMC4336329 (PLoS ONE, 2015).
Out of some 310,000 compounds screened, about 14,000 (4.5%) showed an effect of 50% or more. Effects have a minus sign here. The full list was thinned out, with strong results kept by preference.

What follows are compounds tested against human ether-à-go-go-related gene (hERG) potassium channel (human, UniProt Q12809) (assay: primary screen, population patch clamp on CHO cells stably expressing hERG; higher = less effect of the substance).
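Also: peak tail current of the secondary pulse compared with the same well before compound.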

Sequence of human ether-à-go-go-related gene (hERG) potassium channel (Q12809 whole entry, looked up): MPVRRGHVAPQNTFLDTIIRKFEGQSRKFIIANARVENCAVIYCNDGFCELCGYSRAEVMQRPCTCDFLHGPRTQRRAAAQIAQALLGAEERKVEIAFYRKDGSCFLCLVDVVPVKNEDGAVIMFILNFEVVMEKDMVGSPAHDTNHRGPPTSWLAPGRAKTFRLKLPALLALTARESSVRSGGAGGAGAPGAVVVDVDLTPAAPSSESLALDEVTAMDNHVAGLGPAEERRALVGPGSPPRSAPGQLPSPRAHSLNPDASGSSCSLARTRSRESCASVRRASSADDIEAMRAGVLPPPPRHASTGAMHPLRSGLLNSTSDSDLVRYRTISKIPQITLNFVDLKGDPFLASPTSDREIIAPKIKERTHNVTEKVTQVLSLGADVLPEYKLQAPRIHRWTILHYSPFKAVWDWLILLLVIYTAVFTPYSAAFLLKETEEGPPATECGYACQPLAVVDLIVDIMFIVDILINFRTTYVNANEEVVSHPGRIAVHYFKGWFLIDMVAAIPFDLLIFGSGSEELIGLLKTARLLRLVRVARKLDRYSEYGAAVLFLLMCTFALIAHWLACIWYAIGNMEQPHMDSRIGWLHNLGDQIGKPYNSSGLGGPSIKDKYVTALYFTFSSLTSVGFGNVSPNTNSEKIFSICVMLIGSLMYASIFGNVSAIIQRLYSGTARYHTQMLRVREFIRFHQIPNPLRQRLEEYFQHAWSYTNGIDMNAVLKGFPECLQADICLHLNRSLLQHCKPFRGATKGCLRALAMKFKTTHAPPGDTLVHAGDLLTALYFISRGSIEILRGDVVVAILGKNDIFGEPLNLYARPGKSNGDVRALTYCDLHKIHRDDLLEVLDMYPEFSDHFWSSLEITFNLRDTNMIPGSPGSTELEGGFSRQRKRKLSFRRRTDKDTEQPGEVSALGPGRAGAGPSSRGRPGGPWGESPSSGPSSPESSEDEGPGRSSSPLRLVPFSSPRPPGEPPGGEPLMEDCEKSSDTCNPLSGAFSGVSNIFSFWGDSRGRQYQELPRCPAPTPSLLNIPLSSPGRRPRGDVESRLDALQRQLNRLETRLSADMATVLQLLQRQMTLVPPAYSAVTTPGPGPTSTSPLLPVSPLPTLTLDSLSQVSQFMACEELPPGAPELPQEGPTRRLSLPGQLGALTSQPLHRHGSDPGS

SMILES	hERG current change (%, negative = inhibition) at 10uM [%]
COc1ccc(OC)c(/C=C/C(=O)N(C)CC(=O)Nc2cc(C)ccc2C)c1	-15.1
O=C(Nc1cccc([N+](=O)[O-])c1)Nc1ccc2c(c1)OCCO2	-1.17
O=C(OCC(=O)N1CCCCC1)c1c[nH]c2ccccc12	-7.04
CC(C)(C)NC(=O)Cn1nnc(-c2cccs2)n1	-4.07
O=c1[nH]c(Cl)ccc1CN1CCOCC1	14.5
CCCCN(C)CCCNC(=O)CN1N=C(c2ccc(Cl)cc2)CCC1=O	-56.7
CCOC(=O)c1sc2nc(CSc3ccccc3)nc(N3CCCN(C)CC3)c2c1C.O=C(O)C(=O)O	-70
COc1ccc(C/C(N)=N/OC(=O)Cc2ccccc2)cc1	-7.03
O=C(NCc1cccnc1)C(=O)Nc1nc2ccccc2s1	3.9
CCC(C)NC(=S)Nc1ccc(C(=O)OC)cc1 (centres unmarked)	15
CCOC(=O)c1[nH]c2ccc(Br)cc2c1NC(=O)CNC	-7.67
CC(=O)Nc1ccc(-c2sc(Nc3ccccc3)n[n+]2C)cc1.[Cl-]	27.5
CCC(C(=O)Nc1cccc(C(F)(F)F)c1)c1ccccc1 (centres unmarked)	3.89
COc1ccc(/C=C(/NC(=O)c2ccc(OC)c(OC)c2)C(=O)NCCCn2ccnc2)cc1	11.5
Cc1c(/C=N/NC(N)=O)c2ccccn2c1C(=O)c1ccncc1.Cl	-54.9
CCOC(=O)C1CCN(Cc2cc(=O)oc3cc(C)ccc23)CC1	-47.8
COc1ccc(CCN(C)C(=O)CCCN2C(=O)c3cccc4cccc(c34)C2=O)cc1OC	-35.5
O=C(Cc1ccccc1)Nc1ccccc1N1CCCC1	9.76
Cc1ccc(C(CNS(=O)(=O)c2ccc(C)cc2)N2CCN(C)CC2)cc1 (centres unmarked)	-62.8
CCOC(=O)c1ccc(NC(=S)NCCCN2CCN(C3CCCCC3)CC2)cc1	-53.7

SMILES	hERG current change (%, negative = inhibition) at 10uM [%]
Cn1nc(C(C)(C)C)cc1C(=O)NNC(=O)c1ccccc1Cl	14.1
Cc1noc(C)c1CC(=O)N1CCCC(C(=O)c2ccc(C(C)(C)C)cc2)C1 (centres unmarked)	-18.8
Cc1cccn2c(=O)c3cc(C(=O)NCC4CCCO4)c(=N)n(C4CCCC4)c3nc12 (centres unmarked)	-74.8
O=C(CCc1nc2ccccc2c(=O)[nH]1)N1CCN(C/C=C/c2ccccc2)CC1	-42.4
O=C(COc1ccc(Cl)cc1)N(Cc1ccco1)C1CCS(=O)(=O)C1 (centres unmarked)	-20.5
Cc1occc1-c1nnc(SCC(=O)Nc2ccc(F)cc2)n1Cc1ccccc1	-49.4
NC(=O)c1c(-c2cccs2)csc1N	3.94
O=C(Nc1ccccc1C(=O)N1CCCC1)c1cccc(S(=O)(=O)N2CCCCC2)c1	-12.1
CCCc1c(C)c(C#N)c2nc3ccccc3n2c1NCCCN1CCOCC1	-44
CCOC(=O)C1(CCCc2ccccc2)CCN(C2CCC2)CC1	-74.8
O=C(c1ccco1)N1CCN(CC(O)Cn2c3ccccc3c3ccccc32)CC1 (centres unmarked)	-41.9
O=C(c1ccc2c(c1)OCO2)N1CCC2(CC1)OCCO2	-10.6
COc1nc(OC)nc(N2CCC(NC(=O)C(Cc3ccc(C(C)C)cc3)NC(C)=O)CC2)n1 (centres unmarked)	5.87
COc1ccc(CNC(=O)C2CCCN(c3ncnc4c3nc3n4CCCCC3)C2)cc1 (centres unmarked)	-37.6
CCCC(=O)Nc1sc(C)c(C)c1C#N	2.9
N=c1c(S(=O)(=O)c2ccc(Br)cc2)cc2c(=O)n3ccccc3nc2n1Cc1ccco1	7.31
C=CCn1c(COc2ccc(F)cc2)nnc1SCC(=O)N1CC(=O)Nc2ccccc21	-33
O=C(NCCN1CCOCC1)/C(=C\c1ccccc1F)NC(=O)c1ccccc1	-26.5
Cc1cc(C)n(CC(=O)NNC(=O)c2cccc(C(F)(F)F)c2)n1	12.7
O=c1cc(-c2ccccc2)[nH]c2ccc(F)cc12	5.52

SMILES	hERG current change (%, negative = inhibition) at 10uM [%]
Cc1ccccc1C(=O)NC(=S)N(C)C1CCCCC1	21.2
COc1ccc2cc([C@@H](C)C(=O)[O-])ccc2c1.[Na+]	-2.41
Cc1ccc(S(=O)(=O)N2CCCN(C(=O)CNC(=O)c3cccc(C)c3)CC2)cc1	-54.3
O=[N+]([O-])c1ccccc1OCCCOc1cccc2cccnc12	-15.3
O=[N+]([O-])c1ccc2c(c1)C(c1ccccc1)=NCCN2	-69.1
O=C(CSc1nnc(NC(=O)c2ccccc2F)s1)NC1CC1	19.2
Fc1ccc2c(c1)nnn2C1CCN(Cc2ccccc2)CC1	-61.4
Cc1ccc(-c2nnc(N(C)C(=O)C3CCCO3)s2)cn1 (centres unmarked)	6.74
Cc1nc2cc(NC(=O)c3ccc(Br)s3)ccc2s1	20
CC1CN(C(=O)C(C)OC(=O)c2ccc3ncsc3c2)CC(C)O1 (centres unmarked)	20.1
CCCCn1c(CCNC(=O)c2cccs2)nc2ccccc21	-33.2
O=C(Nc1ccc2c(c1)OCCO2)C1CCCN(S(=O)(=O)Cc2ccccc2)C1 (centres unmarked)	-11
CC(=O)N1CCN(c2ccc(N=Cc3c(O)n(-c4ccc(Cl)cc4)c(=O)[nH]c3=O)cc2)CC1	1.55
Cc1cc(Cl)ccc1C(=O)C1CCCN(C2CCSCC2)C1 (centres unmarked)	-74.3
CS(=O)(=O)Nc1ccc(C(=O)N2CCCCC2)cc1	-3.35
O=C(Nc1ccc(F)c(Cl)c1)NC1CC1	13.7
Cn1c(SCc2ccc([N+](=O)[O-])cc2)nnc1-c1cccnc1	-18
COc1ccc(NC(=O)C/C(C)=N/NC(=O)c2ccncc2)c([N+](=O)[O-])c1	-59.8
Cc1cccn2c(=O)c3cc(C(=O)NCc4ccco4)c(=N)n(C4CCCC4)c3nc12	-78.8
